Screening results (PubChem)
KinaseGlo FLuc: Counterscreen for Luciferase (Kinase-Glo TM) Inhibition. Luciferin 4-monooxygenase (Photuris pensylvanica), Q27757. Kinase-Glo luciferase, ATP luminescence, 8 min. Potency, µM (top dose mostly 38.3 µM), hits mostly inhibitors. 200,000 tested, 0.28% active. AID 1379, 2008; further: nearly all actives have a fitted effect of over 60% in size
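Inhibition of Kinase-Glo luciferase light generation was assessed at 10 uM ATP in pH 7.2 imidazole buffer, with luminescence measured after eight minutes at ambient temperature.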
Rab9 promoter act: qHTS Assay for Rab9 Promoter Activators. Huh7 Rab9 promoter-luciferase reporter, luminescence, 24 h. Potency, µM (titrated, usually from 9.22 µM), hits mostly activators. 320,000 tested, 2.8% active; further: nearly all actives have a fitted effect of over 60% in size
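Using Huh7 cells stably transfected with Rab9 promoter–luciferase, compounds were incubated 24 h at 37 °C, 5% CO2; luciferase luminescence was read 10 min after reagent addition.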
FLuc counter: qHTS profiling assay for firefly luciferase inhibitor/activator using purifed enzyme and Km concentrations of substrates (counterscreen for miR-21 project) | Luciferin 4-monooxygenase (Photinus pyralis), P08659 | purified FLuc, Km substrates, luminescence inhibition | Potency, µM (titrated, usually from 57.5 µM), usual class: inhibitors | 360,000 tested, 6.9% active | AID 588342, 2011; further: nearly all actives have a fitted effect of over 55% in size
Target sequence (P08659 whole entry, looked up): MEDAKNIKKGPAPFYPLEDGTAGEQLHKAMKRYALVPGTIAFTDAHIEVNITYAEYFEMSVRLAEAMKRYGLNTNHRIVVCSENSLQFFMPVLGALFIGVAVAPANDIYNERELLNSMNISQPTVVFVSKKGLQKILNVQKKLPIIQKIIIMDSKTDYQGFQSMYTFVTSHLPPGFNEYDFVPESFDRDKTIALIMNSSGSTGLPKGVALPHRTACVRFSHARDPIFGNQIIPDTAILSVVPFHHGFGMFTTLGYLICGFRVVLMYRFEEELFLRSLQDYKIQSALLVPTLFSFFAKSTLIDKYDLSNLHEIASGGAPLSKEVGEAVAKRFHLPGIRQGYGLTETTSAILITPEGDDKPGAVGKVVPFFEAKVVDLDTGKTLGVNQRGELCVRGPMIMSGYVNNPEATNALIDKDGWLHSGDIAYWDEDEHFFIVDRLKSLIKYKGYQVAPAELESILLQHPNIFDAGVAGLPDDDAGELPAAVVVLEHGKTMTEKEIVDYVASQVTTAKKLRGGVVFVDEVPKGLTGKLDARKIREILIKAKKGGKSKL
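Purified P. pyralis luciferase, 10 nM final, with Km-level 10 uM D-luciferin and 10 uM ATP in 50 mM Tris acetate pH 7.5, 10 mM Mg acetate, 0.01% Tween-20, 0.05% BSA; 6-point qHTS titration about 60 µM downward; luminescence read.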
NPC1 prom act: qHTS Assay for NPC1 Promoter Activators. Huh7 NPC1 promoter luciferase reporter, 24 h. Potency, µM (titrated, usually from 9.22 µM), most hits filed as activators. 320,000 tested, 2.4% active. AID 485313, 2010; further: nearly all actives have a fitted effect of over 60% in size
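Stably transfected Huh7 (NPC1 promoter→luciferase), 1500 cells/well in Opti-MEM + 10% FBS, 2 h settle, then compound 24 h at 37 °C. Luminescence after 10 min with Amplite reagent.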
SMN2 splice up: qHTS Assay for Enhancers of SMN2 Splice Variant Expression; HEK293 SMN2-luciferase splicing reporter, luminescence, 30-36 h; Potency, µM (doses to about 46.1 µM), most hits filed as activators; 210,000 tested, 2.8% active; AID 1458, 2008; further: nearly all actives have a fitted effect of over 55% in size
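HEK293 cells carry an SMN2 minigene-luciferase reporter in which exon 7 inclusion puts luciferase in frame. Cells were seeded at 2000 cells/well, attached for 10-12 hours, then exposed to compounds for 30-36 hours at 37C before ONE-Glo luminescence.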
ELG1 genotox: qHTS screen for small molecules that induce genotoxicity in human embryonic kidney (HEK293T) cells expressing luciferase-tagged ELG1; HEK293T ELG1-luciferase reporter, luminescence, 16 h; Potency, µM (top dose mostly 46 µM), most hits filed as activators; 330,000 tested, 1.3% active; AID 504466, 2011; further: nearly all actives have a fitted effect of over 60% in size
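Cells (2,000/well) expressing the ELG1-luciferase fusion are dosed by pin tool and kept 16 hr at 37 °C, 5% CO2. Signal comes from ONE-Glo luciferase reagent after 30 min at room temperature.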
Large screens that a line does not name were inactive. In the library only some 7.5% were active in any assay of this set; here they are far more common. The call rests on the fitted dose curve; in most records, active means well fitted curve in the direction sought with a large enough effect; inconclusive means small, poorly fitted or top-dose-only effect, or another doubt; inactive means no such curve, though single readings can be large; an effect the other way counts as inactive or inconclusive.

COc1ccc(NC(=S)N2CCCC(c3nc4ccc(C)cc4[nH]3)C2)cc1 (centres undefined)	FLuc counter 13.5µM (no result: SMN2 splice up)
Cn1c(-c2ccc(F)cc2)cnc1SCC(=O)Nc1ccccc1	none
CCOc1cccc2cc(-c3nc(-c4ccccc4C)no3)c(=O)oc12	FLuc counter 0.54µM (no result: KinaseGlo FLuc, Rab9 promoter act, NPC1 prom act, SMN2 splice up, ELG1 genotox)
CCC(=O)N1CCc2cc(S(=O)(=O)NC(CC(C)C)C(=O)NCc3ccc(C)cc3)ccc21 (centres undefined)	none (no result: KinaseGlo FLuc, Rab9 promoter act, NPC1 prom act, ELG1 genotox)
CC(Sc1nnc2ccc3ccccc3n12)C(=O)Nc1ccc(Cl)cc1 (centres undefined)	none (no result: KinaseGlo FLuc, Rab9 promoter act, NPC1 prom act, SMN2 splice up, ELG1 genotox)
Cc1nn(C(=O)c2ccc(Br)cc2)c(C)c1S(=O)(=O)N1CCOCC1	none (no result: KinaseGlo FLuc, Rab9 promoter act, NPC1 prom act, SMN2 splice up, ELG1 genotox)
COc1ccc(/C=N/Nc2nccnc2Cl)c(OC)c1	KinaseGlo FLuc 13µM, Rab9 promoter act inconclusive, FLuc counter 11µM, ELG1 genotox inconclusive
CC(C)(C)CC(=O)Nc1nnc(-c2cccs2)s1	Rab9 promoter act 3.2µM, NPC1 prom act 3.2µM, SMN2 splice up 13µM
COc1ccc(-c2nc(-c3ccccn3)no2)cc1	KinaseGlo FLuc 0.89µM, Rab9 promoter act 0.04µM, FLuc counter 0.095µM, NPC1 prom act 0.1µM, ELG1 genotox inconclusive (no result: SMN2 splice up)
CCOC(=O)Nc1nc(-c2ccc(F)cc2F)cs1	Rab9 promoter act inconclusive, FLuc counter 19µM, NPC1 prom act inconclusive
CC1(C)Oc2ccc3ccc(=O)oc3c2-c2cn[nH]c21	SMN2 splice up 14µM, ELG1 genotox inconclusive
O=C(c1ccco1)N1CCN(C(=O)c2cn(-c3ccccc3)nc2-c2ccc(F)cc2)CC1	FLuc counter 4.8µM (no result: KinaseGlo FLuc, SMN2 splice up)
COc1ccc(N2CCN(C(=O)c3ccc4nc(N5CCCCC5)sc4c3)CC2)cc1	FLuc counter inconclusive, ELG1 genotox 23µM
CCOc1ccc(/C=C2\SC(=S)N(CCC(=O)Nc3ccccc3C(=O)O)C2=O)cc1	Rab9 promoter act inconclusive, FLuc counter 15.1µM (no result: KinaseGlo FLuc, SMN2 splice up)
COc1cc(Cl)c(C)cc1NC(=O)Cn1c(C)c2cnn(-c3ccccc3)c(=O)c2c1C	none (no result: KinaseGlo FLuc, Rab9 promoter act, NPC1 prom act, ELG1 genotox)
CCCn1c2ccccc2c2cnn(CC(=O)N(Cc3ccccc3)C(C)C)c(=O)c21	none (no result: KinaseGlo FLuc, Rab9 promoter act, NPC1 prom act, SMN2 splice up, ELG1 genotox)
COc1ccc(-n2nc([N+](=O)[O-])c(=NCCCN3CCCC3=O)n2O)cc1	Rab9 promoter act 1.6µM, NPC1 prom act inconclusive, ELG1 genotox inconclusive
COc1ccc(-c2noc(CCCC(=O)O)n2)cc1	FLuc counter 11µM
COc1ccc2nc(NC(=O)CSc3nnnn3C)sc2c1	Rab9 promoter act 3.2µM, FLuc counter inconclusive, NPC1 prom act 2.8µM (no result: SMN2 splice up)
Cc1ccc(OC(=O)COc2ccccc2C)c(-n2nc3ccccc3n2)c1	Rab9 promoter act inconclusive, FLuc counter 4.8µM, NPC1 prom act inconclusive, SMN2 splice up 11µM, ELG1 genotox inconclusive
CC1CCN(c2nc3c(S(=O)(=O)c4cccc(Cl)c4)nnn3c3ccsc23)CC1	none (no result: KinaseGlo FLuc, Rab9 promoter act, NPC1 prom act, SMN2 splice up, ELG1 genotox)
Cc1ccc(-c2nc(-c3cc4cccc(OCc5cccc(C)c5)c4oc3=O)no2)cc1	none (no result: KinaseGlo FLuc, Rab9 promoter act, NPC1 prom act, ELG1 genotox)
Cc1nn(-c2ccc(F)cc2)c(Cl)c1/C=N/NC(=O)c1ccc(O)cc1	FLuc counter 19µM
C/C(=N\NC(=O)CCCOc1ccc(Cl)cc1C)c1ccc(C)o1	none
O=C(Nc1ccc(F)c(Cl)c1)c1cccnc1	none (no result: KinaseGlo FLuc, SMN2 splice up)
Cc1ccc(S(=O)(=O)NC(=O)Nc2ccc(N(C)C)cc2)cc1	Rab9 promoter act inconclusive, FLuc counter 24µM, ELG1 genotox inconclusive (no result: KinaseGlo FLuc, SMN2 splice up)
Cc1cccc2c(=O)cc(CSc3ccccc3NC(=O)c3cccc(Br)c3)[nH]c12	none (no result: KinaseGlo FLuc, Rab9 promoter act, NPC1 prom act, SMN2 splice up, ELG1 genotox)
O=C1c2ccccc2C(=O)c2c(Nc3ccc(CCO)cc3)ccc(O)c21	Rab9 promoter act inconclusive, FLuc counter inconclusive, NPC1 prom act inconclusive (no result: KinaseGlo FLuc, SMN2 splice up)
